Structures are written as SMILES. Activity calls are given as the source filed them. Rule for the calls: active = hit-call score of the fitted dose curve at least 0.9, where 1 is the maximum; inactive = score below 0.9.

The nature of the assay: IUF_NPC2b_neuronal_migration_120hr: Leibniz Research Institute for Environmental Medicine (IUF) 120-hour Neural Progenitor Cell Migration Assay for Neuron Migration (NPC2b) (AID 2284300). The protocol: IUF_NPC2-5 is a cell-based, multiplexed assay that uses hNPC, a human primary neural progenitor cells, with measurements taken at 72 or 120 hours after chemical dosing in a 96-well plate. Human neural progenitor cells (hNPC) are generated from human fetal brain cortex at gestational week (GW) 16-19. In the neural progenitor cell migration and differentiation assay (NPC2-5), hNPCs grown as spheres are plated on an extracellular matrix and migrate and differentiate out of the sphere core. The processes radial glia migration, neuronal and oligodendrocyte migration as well as neuronal differentiation, neuronal morphology and oligodendrocyte differentiation are studied using automated phase contrast imaging and automated fluorescence imaging in combination with high content image analysis. In parallel, the cell viability is assessed using an alamar blue viability assay and the cytotoxicity using a lactate dehydrogenase dependent membrane integrity assay.IUF_NPC2b_neuronal_migration_120hr is one of 12 assay components measured from the IUF_NPC2-5 assay. Neuronal migration distance at 120 hr is the mean distance of all neurons from the edge of the sphere core to each individual neuron (see IUF_NPC3_neuronal_differentiation_120hr). Neuronal migration is normalized to radial glia migration distance at 120 hr.Data from the IUF_NPC2b_neuronal_migration_120hr component was analyzed at the endpoint IUF_NPC2b_neuronal_migration_120hr in the positive analysis fitting direction relative to DMSO as the negative control and baseline of activity. Using a type of migration reporter, gain or loss-of-signal activity can be used to understand developmental effects.
Culture protocol: After the cell expansion period the cells are cultured for up to four weeks in which they are passaged every week as described in 3.6. Between one to three days after passaging spheres at a size of 0.3 mm are picked for the test method. For the assessment of neural progenitor cell migration and differentiation, the spheres are plated on poly-D-lysine/laminin coated 96-well flat bottom plates in differentiation medium (N2) to initiate migration and differentiation. Thereby one 0.3 mm big sphere is plated in the middle of a well. The differentiation medium consists of DMEM and Ham's F12 at a ratio of 3 to 1 supplemented with 1% N2 and 1% penicillin and streptomycin. Within 5 days NPCs radially migrate out of the sphere core and differentiate into radial glia cells (nestin positive), neurons (TUBB3 positive), oligodendrocytes (O4 positive) and astrocytes (GFAP positive). Cultivation during the test method is performed at 37C and 5% CO2 at a ph of 7.2-7.6.Exposure: 0.3 mm big hNPC are plated in the already prepared test conditions. Exposure starts at day 0 of differentiation and is continued over five days of differentiation until the experiment is terminated. Cells are fed with fresh medium at day 3 of differentiation. Therefore, half of the test condition solution (e.g. solvent control or compound dilution) is replaced by freshly prepared test condition solution.Test Method: Migration distance and cytotoxicity is determined after 72 hours based on brightfield images of each well. The assay is terminated by the assessment of cell viability and cytotoxicity as well as cell fixation after 120 h. Immunocytochemistry is performed for Hoechst positive nuclei, TUBB3 positive neurons and O4 positive oligodendrocytes. On the ICC images, migration after 120 hours, neuronal and oligodendrocyte number, neuronal morphology and neuron/oligodendrocyte specific migration is assessed. immunocytochemical staining (ICC) generates an image for each sphere. The plates are scanned using an automated high content imaging device and all nuclei and their positions are determined automatically based on their intensity and size. Images are imported to the Omnisphero software to run the image analysis that measures the following endpoints. […]
As to `Cc1c(COC(=O)[C@@H]2[C@H](/C=C(\Cl)C(F)(F)F)C2(C)C)cccc1-c1ccccc1`, the compound was classed as inactive.

On to `CN/C(=N\[N+](=O)[O-])NCc1cnc(Cl)s1`, for which the compound was classed as inactive.

Take `COP(=S)(OC)SCn1nnc2ccccc2c1=O`: the result was inactive.

In the case of `O=C(Nc1ccccc1-c1ccc(Cl)cc1)c1cccnc1Cl`, the result was inactive.

Turning to `CCOP(=O)(OCC)Oc1nc(Cl)c(Cl)cc1Cl`, the compound was called inactive.

Take `N#CN=C1SCCN1Cc1ccc(Cl)nc1`: the call was inactive.

`CCNC(=O)NC(=O)C(C#N)=NOC`: the call was inactive.

As for `CCSC(=O)N1CCCCCC1`, the compound was called inactive.

As for `CS(=O)(=O)c1cc(C(F)(F)F)ccc1C(=O)c1cnoc1C1CC1`, the result was inactive.

Consider `CNC(=O)Oc1cccc2ccccc12`, for which the result was inactive.

On to `C=C(C)CN(CC)c1c([N+](=O)[O-])cc(C(F)(F)F)cc1[N+](=O)[O-]`, for which the compound was called inactive.

Regarding `COC(=O)N(C(=O)N1CO[C@@]2(C(=O)OC)Cc3cc(Cl)ccc3C2=N1)c1ccc(OC(F)(F)F)cc1`, the result was inactive.

Turning to `CO/N=C(/C1=NOCCO1)c1ccccc1Oc1ncnc(Oc2ccccc2Cl)c1F`, the compound was classed as inactive.

With `CC(C)(C)C(=O)C(Oc1ccc(Cl)cc1)n1cncn1` (stereo unspecified), the compound was classed as inactive.

As to `CC1(C)C(C=C(Cl)Cl)C1C(=O)OC(C#N)c1cccc(Oc2ccccc2)c1` (stereo unspecified), the outcome was inactive.

Regarding `CS(=O)(=O)c1ccc(C(=O)C2C(=O)CCCC2=O)c([N+](=O)[O-])c1`, the outcome was inactive.
